Values without a mark were called inactive. The call rests on the fitted dose curve; in most records, active means well fitted activation curve with a large enough effect; inconclusive means small, poorly fitted or top-dose-only effect; inactive means no such curve, though single readings can be large or run the other way.
Target: Parathyroid hormone/parathyroid hormone-related peptide receptor (Homo sapiens) (UniProt Q03431)
Assay: qHTS for PTHR1 Agonists: Optimization Screen against the NCGC LOPAC library (AID 1347079); further: 0% is about no effect
Conditions: HEK293 GP2 PTHR1 GloSensor cAMP luminescence, 1 h; series mostly up to 57.1 µM; activation: at the top concentration
Text: The goal of the proposed studies is to discover new compounds that act as potent agonists on the parathyroid hormone receptor type-1 (PTHR1). The PTHR1 plays critical roles in maintaining blood calcium and phosphate levels, as well as in controlling bone remodeling. PTHR1 agonists could thus be useful for treating diseases such as hypoparathyroidism and osteoporosis. In the former disease, an agonist drug would help maintain normal blood calcium and phosphate levels under conditions of parathyroid hormone deficiency. In the latter disease, an agonist drug would stimulate new bone formation and thus reduce the risk of fracture, under conditions of bone fragility, as occurs in aging. We performed an optimization assay of the quantitative high-throughput screening (qHTS) for the parathyroid hormone receptor type-1 (PTHR1) against the NCGC LOPAC library collection of […] compounds using a unique HEK-293-derived cell line (GP2) that expresses the PTHR1 and a GloSensor cAMP reporter construct. Increase in signal (activation / agonist) is the desired outcome for compounds of interest. NIH Chemical Genomics Center [NCGC] NIH Molecular Libraries Probe Production Centers Network [MLPCN] MLPCN Grant: P01 DK011794 Assay Submitter (PI): Thomas Gardella PhD, Massachusetts General Hospital
Reagents / Controls: M-PTH (1-15) peptide hormone fragments was provided by the assay provider and was used as a control. Column 1 was treated with M-PTH titration (1:2 dilution) beginning with a final concentration of 10uM. Column 2 was treated with M-PTH final concentration of 10uM. Columns 3 and 4 were treated with DMSO only to assess background and noise signal. Assay Steps: Four microLiter of cells suspension was dispensed in a 1536-well assay plate at a final density of 3000 cells/well. The plates were incubated overnight, after which 4uL of 0.5mM of BloTium Luciferin plus 0.5mM IBMX was added. Next, the plate was incubated at 37C for 1hr before 23nL of compound (at various final concentrations from 40uM to 0.32uM) and control were added using a 1536-well array Kalypsys pin-tool. The treated plates were again incubated at 37C for another hour. Luminescence signal was obtained using the PerkinElmer ViewLux plate reader after 15min or room temperature incubation.

Parathyroid hormone/parathyroid hormone-related peptide receptor (Homo sapiens), sequence (Q03431 whole entry, looked up): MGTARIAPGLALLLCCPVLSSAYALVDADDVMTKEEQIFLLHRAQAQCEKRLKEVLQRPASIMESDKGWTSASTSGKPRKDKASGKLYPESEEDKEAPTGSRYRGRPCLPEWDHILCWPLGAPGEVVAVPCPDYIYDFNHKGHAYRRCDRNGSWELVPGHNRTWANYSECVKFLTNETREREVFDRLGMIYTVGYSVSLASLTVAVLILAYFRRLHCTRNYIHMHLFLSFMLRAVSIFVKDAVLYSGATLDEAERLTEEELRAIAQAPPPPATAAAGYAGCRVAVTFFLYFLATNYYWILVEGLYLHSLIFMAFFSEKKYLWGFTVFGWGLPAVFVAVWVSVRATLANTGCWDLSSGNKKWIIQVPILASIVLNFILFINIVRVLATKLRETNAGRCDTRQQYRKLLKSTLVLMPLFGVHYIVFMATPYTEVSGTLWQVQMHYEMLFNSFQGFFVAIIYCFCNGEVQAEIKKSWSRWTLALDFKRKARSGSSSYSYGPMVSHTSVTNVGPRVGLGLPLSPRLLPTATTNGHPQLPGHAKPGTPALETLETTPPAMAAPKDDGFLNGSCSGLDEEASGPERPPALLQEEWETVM

Compound	activation
Nc1nc(Cl)nc2c1ncn2[C@@H]1O[C@H](CO)[C@@H](O)[C@H]1O	39.4%
CN(C)c1ccc(/C=C2\C(=O)Nc3ccccc32)cc1	13.6%
CC(C)NC[C@@H](O)c1ccc(O)c(O)c1	108%
Brc1c(Br)c(Br)c2n[nH]nc2c1Br	-16%
O=C(O)/C=C/C(O)c1ccc(Cl)cc1 (stereo not given)	41.3%
CCCn1c(=O)c2[nH]c(-c3ccc(OCC(=O)NCCN)cc3)nc2n(CCC)c1=O	16.7%
O=C1/C(=C/c2ccsc2)CC/C1=C\c1cccs1	-18.6%
CN1CCc2cc(NC(=O)Nc3cccnc3)ccc21	14.7%
Nc1nc(Cl)nc2c1ncn2[C@@H]1O[C@H](COP(=O)(O)OP(=O)(O)OP(=O)(O)O)[C@@H](O)[C@H]1O	-33.9%
Oc1cc(O)cc(/C=C/c2ccc(O)c(O)c2)c1	0.523%
COc1cccc(C(=O)NCCN2CCN(c3ccc(Cl)cc3)CC2)c1	-42.1%
O=C1NC(=O)/C(=C/c2ccc3nccnc3c2)S1	31%
C#CCN1C(C)=C(C(=O)OC)C(c2cccc([N+](=O)[O-])c2)C(C(=O)OCC)=C1C (stereo not given)	2.44%
CCN(CC)c1ncnc2c1ncn2[C@@H]1O[C@H](COP(=O)(O)OP(=O)(O)C(Br)(Br)P(=O)(O)O)[C@@H](O)[C@H]1O	-28.6%
Cc1ccccc1CNc1ncnc2c1ncn2C1OC(CO)C(O)C1O (stereo not given)	3.71%
OCC1O[C@H]([S-])[C@H](O)[C@@H](O)[C@@H]1O.[Au+] (stereo not given in full)	-21.8%
CC(C)NCC(O)COc1cccc2ccccc12 (stereo not given)	-12.9%
O=C(Nc1ccccc1)c1cc([N+](=O)[O-])ccc1Cl	-31%
O=C(O)CNC(=O)C(CS)Cc1ccccc1 (stereo not given)	-11.1%
Oc1cc2c(cc1O)CN(C(=S)NCCc1ccc(Cl)cc1)CCC2	-12%

Compound	activation
CO/N=C(\C(=O)N[C@@H]1C(=O)N2C(C(=O)O)=C(COC(C)=O)CS[C@H]12)c1csc(N)n1	-24.4%
Clc1ccc(N2CCN(Cc3c[nH]c4ncccc34)CC2)cc1	-36.1%
c1ccc(-c2ccccn2)nc1	-29.7%
CN=c1nc(-c2ccccc2)n(-c2ccccc2)s1	-24.3%
CC(=O)SCC[N+](C)(C)C	-6.72%
C#C[C@]1(O)CC[C@H]2[C@@H]3CCC4=Cc5oncc5CC4(C)[C@H]3CCC21C (stereo not given in full)	-32.6%
O=[N+]([O-])c1ccc(CSc2ncnc3c2ncn3[C@@H]2O[C@H](CO)[C@@H](O)[C@H]2O)cc1	-13.2%
COc1cc(OC)c(/C=C2/C(=O)Nc3ccccc32)c(OC)c1	-39.2%
O=c1[nH]c2cc(Cl)c(Cl)cc2[nH]c1=O	0.872%
COc1ccc2c(c1)CCC1C2CC[C@@]2(C)C1CC[C@@H]2NCCCCCCN1C(=O)CCC1=O (stereo not given in full)	-29.9%
COc1cc(C(O)CO)ccc1OS(=O)(=O)O (stereo not given)	-20.7%
N=c1ccn2c(n1)O[C@H]1[C@H](O)[C@@H](CO)O[C@H]12	-53.1%
COC(=O)c1c(C)[nH]c(C)c1C(=O)c1ccccc1Cc1ccccc1	-18.1%
Cc1ccc(O)c(N=Nc2ccccc2)n1	-27.6%
C[C@@H](NC(=O)/C(C#N)=C/c1ccc(O)c(O)c1)c1ccccc1	8.59%
C=CC(C)=C[C@@]1(C)SC(=O)C(C)=C1O	11.9%
CC(COc1ccc(/C=C/c2ccccc2)cc1)[N+](C)(C)C (stereo not given)	16%
CCCN(CC1CC1)c1nc(C)nc(Nc2c(Cl)cc(Cl)cc2Cl)c1Cl	-20.8%
CN(C)CCC(c1ccc(Cl)cc1)c1ccccn1 (stereo not given)	23.4%
CC(C)CC(NP(=O)(O)O[C@@H]1O[C@@H](C)[C@H](O)[C@@H](O)[C@H]1O)C(=O)NC(Cc1c[nH]c2ccccc12)C(=O)O (stereo not given in full)	-7.41%

Reference: PubChem BioAssay (NCATS)
